The sample as a whole holds a higher share of hits than the screen did.
ALOX12 inhib = 12-hLO (ALOX12) enzyme inhibition | P18054 | Potency, µM (doses to about 57.1 µM), usual class: inhibitors | AID 1452 | 150,000 compounds, 0.12% hits | purified 12-hLO, xylenol orange hydroperoxide absorbance; further: nearly all actives have a fitted effect of over 55% in size
Target sequence (P18054 whole entry, looked up): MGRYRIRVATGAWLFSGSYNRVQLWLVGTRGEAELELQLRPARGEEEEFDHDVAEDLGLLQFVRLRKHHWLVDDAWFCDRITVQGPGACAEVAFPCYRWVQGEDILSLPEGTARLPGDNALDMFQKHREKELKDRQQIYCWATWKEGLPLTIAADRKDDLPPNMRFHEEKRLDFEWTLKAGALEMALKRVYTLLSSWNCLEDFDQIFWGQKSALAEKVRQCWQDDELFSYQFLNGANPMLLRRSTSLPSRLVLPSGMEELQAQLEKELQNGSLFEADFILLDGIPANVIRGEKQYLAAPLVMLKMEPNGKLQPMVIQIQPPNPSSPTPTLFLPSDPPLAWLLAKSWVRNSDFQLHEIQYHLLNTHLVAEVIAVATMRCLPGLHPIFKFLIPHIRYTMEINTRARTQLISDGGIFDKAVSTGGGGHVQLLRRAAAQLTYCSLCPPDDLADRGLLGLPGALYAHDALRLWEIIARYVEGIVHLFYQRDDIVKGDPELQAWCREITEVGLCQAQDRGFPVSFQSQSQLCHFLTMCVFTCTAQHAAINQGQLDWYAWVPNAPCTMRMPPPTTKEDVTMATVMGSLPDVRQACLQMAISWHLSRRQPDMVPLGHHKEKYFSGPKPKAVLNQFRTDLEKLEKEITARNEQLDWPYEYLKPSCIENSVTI
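Purified human 12hLO (150 nM final) was preincubated with compounds for 15 min at room temperature in 25 mM Hepes pH 7.0, 0.01% Triton X-100, then reacted with 40 uM arachidonic acid for 30 min. Hydroperoxide was detected with ferrous iron/xylenol orange.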
PNC inhibitor = blocks assembly of the perinucleolar compartment; activity change (PNC), negative = inhibition, % at 10 µM; AID 2417; PC3M PTB-GFP, PNC prevalence imaging, 16 h; stronger effect = lower value; 140,000 compounds, 3.1% hits;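 active means readout at or below -70, meaning at least 70% loss of cells showing the perinucleolar compartment, a nuclear body marking cancer cells; inconclusive means readout between -30 and a set limit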
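Read-out is percentage of cells bearing a perinucleolar compartment, from automated 20x imaging of fixed, Hoechst-stained PC3M PTB-GFP cells. Cells were seeded 4 h, then exposed 16 h to compound (23 nl of library stock) in duplicate plates.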
IMPase Li cell = membrane-permeable IMPase blocker, potentiated with lithium; Potency, µM (highest dose often 59.4 µM), hits mostly inhibitors; CHO-M1 cells, IP1 TR-FRET (IP-One), carbachol + lithium; 210,000 compounds, 0.35% hits;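 further: IP1 builds up when IMPase is blocked and the TR-FRET signal falls; nearly all actives have a fitted effect of over 50% in size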
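Steps: plate 2000 CHO-M1 cells per well and culture 16–30 h; add compound and lithium; incubate 30 min, 37C; add d2-IP1 tracer and Eu cryptate anti-IP1 antibody in lysis buffer; read after 10 min at room temperature.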
IMPase cell inh = IMPase inhibition in cells; P97697; CHO-M1 cells, IP1 accumulation, HTRF TR-FRET ratio; inhibition (IP1 accumulation), % at 46.1 µM; 120,000 tested, under 10 active; active means well fitted curve in the direction sought with a large enough effect in the signal ratio, not every such curve was filed as active; inconclusive means small, poorly fitted or top-dose-only effect, or a change in a side signal; inactive means no such curve, though single readings can be large or run the other way; the % refers to the signal ratio;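 further: cells stimulated with carbachol in lithium chloride buffer; higher means more IMPase inhibition seen as more IP1 and lower FRET ratio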
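Elevated IP1 in lysates lowers TR-FRET signal (665/620 ratio and 620 channel reported). Cells were CHO-M1, given carbachol (50 uM as added) plus 50mM LiCl, pH 7.4, 30 min, 37C; compounds titrated up to 46 uM; AC50 by Hill equation.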
15-hLO-2 inh = 15-hLO-2 (ALOX15B) enzyme inhibition. O15296. purified 15hLO-2, xylenol orange hydroperoxide absorbance. Potency, µM (series often up to 57.1 µM), usual class: inhibitors. 110,000 compounds, 0.56% hits. AID 881; further: nearly all actives have a fitted effect of over 60% in size
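Read-out: hydroperoxide product oxidises ferrous iron, measured as xylenol orange complex via the 573-to-405 nm absorbance ratio after 30 min. Reaction: 50 nM enzyme, 15 min compound preincubation, 45 uM arachidonic acid, 90 min RT, Hepes pH 7.5 with Triton X-100.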
Numbers stand for hits; - = inactive; ? = inconclusive; . = not tested or not shown; [ ] = remark or other dose. Unless noted, the call rests on the fitted dose curve; in most records, active means well fitted curve in the direction sought with a large enough effect; inconclusive means small, poorly fitted or top-dose-only effect, or another doubt; inactive means no such curve, though single readings can be large; an effect the other way counts as inactive or inconclusive.

SMILES	ALOX12 inhib	PNC inhibitor	IMPase Li cell	IMPase cell inh	15-hLO-2 inh
CN(C)c1ccc(C(=O)C(O)c2ccc(C(C)(C)C)cc2)cc1 (stereo not given)	-	-	-	-	-
CCn1c(O)c(N=NC(=O)CNC(=O)/C=C/c2ccco2)c2ccccc21	-	-92	-	-	-
O=C(NC(=S)N1CCN(c2ccc(Cl)cc2[N+](=O)[O-])CC1)c1ccco1	-	-81.4	-	.	.
CCOC(=O)c1sc(NC(=O)COC(=O)Cn2cnc3ccccc32)c(C(=O)OCC)c1C	-	-97	-	-	.
Nc1nc(SCC(=O)c2ccc(Br)cc2)c2[nH]cnc2n1	-[11.4 µM]	.	-	.	-[11.4 µM]
Cc1ccc(-c2nc(NC(=O)CSc3nnc(C)s3)ns2)cc1	-	-	14.1µM	-	-
O=C(NCCN1CCOCC1)c1ccc2c(c1)N(Cc1ccccc1)C(=O)CS2	-	-	-	-	-[2.29 µM]
c1ccc(-c2cnn3nnnc3n2)cc1	-	-	-	-	-
COc1cccc(Cn2c(=O)c(-c3ccc(Cl)cc3)nc3cnc(N4CCOCC4)nc32)c1	.	.	-	.	-
Cn1cc([N+](=O)[O-])c(C(=O)Nc2cc(Oc3ccccc3)cc([N+](=O)[O-])c2)n1	-	-125.2	-	.	.
CCOc1ccccc1N1CSC2=C(C#N)C(c3c(OC)ccc4ccccc34)CC(=O)N2C1 (stereo not given)	?	-106	-	-	10µM
Cc1cccc(CNc2ccnc(-c3ccccc3Cl)n2)c1	.	.	-	.	-
CCCCC/C=C\C/C=C\CCCCCCCC(=O)O[C@@H](CO)COC(=O)CCCCCCCCCCCCCCCCC	.	.	-	.	.
O=C(Cc1nc(-c2ccc([N+](=O)[O-])cc2)cs1)Nc1ccccc1	-	-100	-	-	?
COc1ccc(NC(=O)CSc2nncn2C)cc1OC	-	-	-	-	.
CC(=O)Oc1ccc2c(C)cc(=O)[nH]c2c1	-	-113.7	-	-	-
Cc1cc(N2CCN(C(=O)OC(C)(C)C)CC2)n2ncnc2n1	-	-88.5	.	-	-
CC(C)(C)C(=O)Nc1ccccc1C(=O)Nc1ccncc1	-	-100	-	-	.
COc1ccc(/C=C/C(=O)CC(O)(c2ccccc2)C(F)(F)F)cc1 (stereo not given)	-	-100	-	-	.
CC(C)(C)NC(=O)CSc1nnc(NC(=O)CCn2cnc3ccccc3c2=O)s1	-	-122	-	-	-[2.29 µM]
Cc1ccc(C)c(N2CCN(C(=O)C3CCC(CNS(=O)(=O)c4ccc(Br)s4)CC3)CC2)c1 (stereo not given)	.	.	.	-	.
CCOC(=O)c1c(Nc2nc(C)c(C(=O)NC)s2)sc(C)c1C	-	-81.8	-	-	-
O=C(Nc1nc2ccc(S(=O)(=O)N3CCCC3)cc2s1)C1CCCCC1	-	-108	-	-	-
COc1ccc(NC(=O)CSc2nc3nc(-c4cccs4)cc(C(F)(F)F)c3c(=O)[nH]2)c(OC)c1	-	-	-	.	.
CC(=O)c1cc2cc(O)ccc2o1	-	?	11.2µM	-	-
SMILES	ALOX12 inhib	PNC inhibitor	IMPase Li cell	IMPase cell inh	15-hLO-2 inh
O=C(NNC(=O)c1cccnc1)NC12CC3CC(CC(C3)C1)C2	-	-81	-	.	.
COc1cccc(-c2nnc3n2N=C(c2cc(OC)ccc2OC)CS3)c1	-	-	-	-	-
CCOC(=O)C1CCCN(C(=O)c2cnn3c(C(F)F)cc(-c4ccc(C)cc4)nc23)C1 (stereo not given)	-	-107	-	-	-
Cc1ccc(N2C(=O)CC(N3CCN(C)CC3)C2=O)cc1 (stereo not given)	-	-100	-	-	.
C[C@@H](C(=O)O)c1ccc(C[C@@H]2CCCC2=O)cc1	-	.	.	-	-
Cc1ccc(-c2c[n+](CC(=O)N3c4ccccc4Sc4ccccc43)c3n2CCC3)cc1	-	?	-	-	.
O=C(CN(C1CCCCC1)S(=O)(=O)c1ccc(Cl)cc1)NCc1ccncc1	-	-100	-	-	-
COc1cc(C2C(C(=O)c3ccc(C)o3)=C(O)C(=O)N2c2cc(C)on2)cc(Br)c1O (stereo not given)	-	-	-	-	?
Cc1cc(C)cc(O)c1	-	.	-	.	-
CN(C)CCN1C(=O)CC[C@]2(C)C1=CC[C@@H]1[C@@H]2CC[C@]2(C)[C@H]1CC[C@]2(C)O	-[11.4 µM]	.	-	.	-[11.4 µM]
COc1ccc(CSCCN)cc1Cl	-	-96.3	-	-	-[2.29 µM]
COc1ccc(NC(=O)N2CC[C@@]3(CCCN(C(=O)c4ccc(OC)cc4)C3)C2)cc1	-	.	-	.	-
CCOCCCN(C(=O)Nc1ccc(CC)cc1)C1CCN(C(C)=O)CC1	-	?	-	-	-
Cc1ccc(-c2nc(N/N=C/c3ccncc3)c3ccccc3n2)cc1	-	-83	-	-	-
CCOC(=O)c1c(-c2ccc(C)cc2)csc1NC(=S)NC(=O)c1ccccc1	?	-	-	-[1.84 µM]	-[11.4 µM]
CCOC(=O)c1c(C)nc2sc3c(=O)n(-c4ccc(C(C)=O)cc4)cnc3c2c1-c1ccc(OC)cc1	-	-	-	-	-
O=P(O)(O)OP(=O)(O)O	-[11.4 µM]	.	-	.	-[11.4 µM]
CCOC(=O)c1c(NC(=O)COc2ccc(Cl)cc2C)sc(C(C)=O)c1C	.	.	.	-	.
C=CC1=C2C=C(C3CC3)N(CCOC)C=C2C(=O)C(C)(OC(=O)c2ccco2)C1=O (stereo not given)	-[11.4 µM]	.	-	.	.
COCCn1c(=O)c(-c2ccccc2)nc2cnc(N(C)C)nc21	.	.	?	.	-
CC(=O)c1ccccc1[N+](=O)[O-]	-	.	-	.	-
Cc1ccc(N2CSC3=C(C#N)C(c4cccs4)CC(=O)N3C2)cc1 (stereo not given)	-	?	-	-	13µM
Cc1sc(NC(=O)CSc2nnc(C(C)C)n2C)c(C#N)c1C	-	-86	-	-[0.369 µM]	.
Cc1cccc(OCC(=O)NC(=S)N2CCCc3ccccc32)c1	-	-	-	-	20µM
CCOC(=O)c1c(-c2ccccc2)oc2ccc(N(C(C)=O)S(=O)(=O)c3cc(C)ccc3C)cc12	.	.	.	-	.
SMILES	ALOX12 inhib	PNC inhibitor	IMPase Li cell	IMPase cell inh	15-hLO-2 inh
CCCN1C(=O)SC(CC(=O)Nc2ccc(C)cc2)C1=O (stereo not given)	-	-100	-	-	.
CC1=CS/C(=C(/C#N)C(=O)NCc2ccco2)N1c1ccccc1	-	-	-	-	-
COc1ccc(-c2nn(-c3ccccc3)cc2/C=N/n2cnnc2)cc1OC	-	?	-	-	-
CCc1ccc(OCC(=O)Nc2c(C(=O)c3ccc(Br)cc3)oc3ccccc23)cc1	.	.	.	-	.
Sc1ccc2ccccc2c1CNCc1ccccc1	-[11.4 µM]	.	-	.	-[11.4 µM]
Cc1ccc(C)c(NC(=S)NCc2ccc3[nH]c4c(c3c2)CCCC4)c1	?	-	-	.	.
CCCOc1ccc(N2C(=O)CC(SC(=NC)Nc3ccc(F)cc3)C2=O)cc1 (stereo not given)	-	-	-	-	-
CCOC(=O)c1c(C)nc2sc3c(=O)n(-c4ccc(OC)cc4)nnc3c2c1-c1ccc(OC)cc1	-	-106.0	-	-	-
COc1ccc(NC(=O)C(=O)NNC(=O)c2cccs2)cc1	-	-93.5	-	.	.
CC1CCc2nn(CC(=O)NCCN3CCOCC3)cc2C1 (stereo not given)	-	-82	-	-	-
C(=N\N1CCN(Cc2ccccc2)CC1)/c1cccnc1	-	-116	-	.	.
